Assay results reported in ChEMBL document CHEMBL2218924, “A broad activity screen in support of a chemogenomic map for kinase signalling research and drug discovery” (Biochem J, 2013).

Legend:
[1] = biological target: High affinity nerve growth factor receptor (Homo sapiens) (UniProt P04629); settings: at 10 µM
[2] = biological target: T1, Serine/threonine-protein kinase ULK3 (Homo sapiens) (UniProt Q6PHR2); settings: at 1 µM
T1 sequence (whole entry): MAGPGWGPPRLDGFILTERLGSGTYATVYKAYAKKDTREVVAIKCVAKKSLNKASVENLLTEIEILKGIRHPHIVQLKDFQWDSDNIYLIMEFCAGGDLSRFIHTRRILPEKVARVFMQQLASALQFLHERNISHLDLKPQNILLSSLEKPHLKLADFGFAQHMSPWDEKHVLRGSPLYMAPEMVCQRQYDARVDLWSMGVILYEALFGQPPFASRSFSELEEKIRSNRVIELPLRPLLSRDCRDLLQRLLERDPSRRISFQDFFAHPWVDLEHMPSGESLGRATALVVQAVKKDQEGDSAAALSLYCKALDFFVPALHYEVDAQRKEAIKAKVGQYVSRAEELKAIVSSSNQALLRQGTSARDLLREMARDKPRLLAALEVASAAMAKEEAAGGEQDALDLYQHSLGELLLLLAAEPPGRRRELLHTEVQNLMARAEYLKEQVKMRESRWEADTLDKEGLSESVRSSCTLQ

[3] = biological target: T1, Serine/threonine-protein kinase ULK3 (Homo sapiens); settings: at 10 µM
[4] = biological target: Serine/threonine-protein kinase WNK2 (Homo sapiens) (UniProt Q9Y3S1); settings: at 1 µM;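 also: residual WNK2 kinase activity expressed as percent of uninhibited control, assayed in MOPS buffer at pH 7.0 containing EDTA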
[5] = biological target: T2, Testis-specific serine/threonine-protein kinase 1 (Homo sapiens) (UniProt Q9BXA7); settings: at 1 µM
T2 sequence (whole entry): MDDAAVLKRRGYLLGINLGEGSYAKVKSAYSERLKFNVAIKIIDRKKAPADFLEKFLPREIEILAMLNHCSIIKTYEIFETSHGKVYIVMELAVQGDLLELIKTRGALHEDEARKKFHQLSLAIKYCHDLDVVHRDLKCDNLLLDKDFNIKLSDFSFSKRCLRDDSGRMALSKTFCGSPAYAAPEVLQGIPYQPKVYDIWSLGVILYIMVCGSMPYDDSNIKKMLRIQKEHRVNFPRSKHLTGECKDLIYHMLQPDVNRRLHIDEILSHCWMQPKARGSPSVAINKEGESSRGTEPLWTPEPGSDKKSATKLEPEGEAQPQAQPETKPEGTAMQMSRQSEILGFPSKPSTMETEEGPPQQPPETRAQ

[6] = biological target: T3, Testis-specific serine/threonine-protein kinase 2 (Homo sapiens) (UniProt Q96PF2); settings: at 10 µM
T3 sequence (whole entry): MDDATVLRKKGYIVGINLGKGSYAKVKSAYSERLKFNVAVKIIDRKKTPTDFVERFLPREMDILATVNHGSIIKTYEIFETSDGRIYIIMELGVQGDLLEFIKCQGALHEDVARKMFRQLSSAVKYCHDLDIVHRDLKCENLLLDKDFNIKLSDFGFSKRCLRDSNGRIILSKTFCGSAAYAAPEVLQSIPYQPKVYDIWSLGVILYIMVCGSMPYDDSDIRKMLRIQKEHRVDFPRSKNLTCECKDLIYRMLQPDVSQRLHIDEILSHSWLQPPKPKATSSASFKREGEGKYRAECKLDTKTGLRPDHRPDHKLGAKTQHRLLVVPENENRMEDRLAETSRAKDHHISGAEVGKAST

[7] = biological target: Angiopoietin-1 receptor (Homo sapiens) (UniProt Q02763); settings: at 10 µM
[8] = biological target: High affinity nerve growth factor receptor (Homo sapiens) (UniProt P04629); settings: at 1 µM
[9] = biological target: BDNF/NT-3 growth factors receptor (Homo sapiens) (UniProt Q16620); settings: at 1 µM
[10] = biological target: BDNF/NT-3 growth factors receptor (Homo sapiens) (UniProt Q16620); settings: at 10 µM
[11] = biological target: T4, Tyrosine-protein kinase TXK (Homo sapiens) (UniProt P42681); settings: at 1 µM
T4 sequence (whole entry): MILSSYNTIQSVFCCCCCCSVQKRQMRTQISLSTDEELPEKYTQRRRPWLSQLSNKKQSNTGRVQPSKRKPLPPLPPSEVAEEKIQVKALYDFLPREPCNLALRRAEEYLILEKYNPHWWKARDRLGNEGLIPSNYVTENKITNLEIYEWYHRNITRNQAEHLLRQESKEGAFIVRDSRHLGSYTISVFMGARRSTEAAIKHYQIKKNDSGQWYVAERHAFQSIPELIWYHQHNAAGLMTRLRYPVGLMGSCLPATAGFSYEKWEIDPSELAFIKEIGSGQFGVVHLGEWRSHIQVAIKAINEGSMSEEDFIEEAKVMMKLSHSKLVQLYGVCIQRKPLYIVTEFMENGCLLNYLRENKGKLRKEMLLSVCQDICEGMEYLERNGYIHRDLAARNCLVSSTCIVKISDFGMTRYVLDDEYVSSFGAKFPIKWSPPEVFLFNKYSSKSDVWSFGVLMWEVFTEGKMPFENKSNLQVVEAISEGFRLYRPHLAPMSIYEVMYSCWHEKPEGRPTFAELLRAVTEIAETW

[12] = biological target: T4, Tyrosine-protein kinase TXK (Homo sapiens); settings: at 10 µM
[13] = biological target: Serine/threonine-protein kinase VRK2 (Homo sapiens) (UniProt Q86Y07); settings: at 1 µM
[14] = biological target: Serine/threonine-protein kinase VRK2 (Homo sapiens) (UniProt Q86Y07); settings: at 10 µM
[15] = biological target: T2, Testis-specific serine/threonine-protein kinase 1 (Homo sapiens); settings: at 10 µM
[16] = biological target: T5, Tyrosine-protein kinase Tec (Homo sapiens) (UniProt P42680); settings: at 1 µM
T5 sequence (whole entry): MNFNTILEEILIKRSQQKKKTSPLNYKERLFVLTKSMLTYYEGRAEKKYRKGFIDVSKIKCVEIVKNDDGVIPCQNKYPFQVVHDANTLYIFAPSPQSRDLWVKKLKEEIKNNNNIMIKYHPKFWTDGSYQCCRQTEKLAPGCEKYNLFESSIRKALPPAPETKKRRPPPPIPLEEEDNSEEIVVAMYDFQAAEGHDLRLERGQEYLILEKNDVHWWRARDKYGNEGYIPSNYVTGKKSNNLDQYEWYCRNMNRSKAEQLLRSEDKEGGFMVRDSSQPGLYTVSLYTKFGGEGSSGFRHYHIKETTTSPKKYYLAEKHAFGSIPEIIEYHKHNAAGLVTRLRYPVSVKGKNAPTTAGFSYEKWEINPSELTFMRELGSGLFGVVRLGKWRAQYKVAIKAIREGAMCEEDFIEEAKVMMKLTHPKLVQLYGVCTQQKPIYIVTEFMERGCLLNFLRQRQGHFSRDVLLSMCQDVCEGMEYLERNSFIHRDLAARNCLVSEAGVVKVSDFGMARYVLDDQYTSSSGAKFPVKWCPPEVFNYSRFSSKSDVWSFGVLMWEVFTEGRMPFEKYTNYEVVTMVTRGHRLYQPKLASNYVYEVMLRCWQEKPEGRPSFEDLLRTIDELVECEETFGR

[17] = biological target: Angiopoietin-1 receptor (Homo sapiens) (UniProt Q02763); settings: at 1 µM
[18] = biological target: T5, Tyrosine-protein kinase Tec (Homo sapiens); settings: at 10 µM
[19] = biological target: T6, Serine/threonine-protein kinase ULK2 (Homo sapiens) (UniProt Q8IYT8); settings: at 10 µM
T6 sequence (whole entry): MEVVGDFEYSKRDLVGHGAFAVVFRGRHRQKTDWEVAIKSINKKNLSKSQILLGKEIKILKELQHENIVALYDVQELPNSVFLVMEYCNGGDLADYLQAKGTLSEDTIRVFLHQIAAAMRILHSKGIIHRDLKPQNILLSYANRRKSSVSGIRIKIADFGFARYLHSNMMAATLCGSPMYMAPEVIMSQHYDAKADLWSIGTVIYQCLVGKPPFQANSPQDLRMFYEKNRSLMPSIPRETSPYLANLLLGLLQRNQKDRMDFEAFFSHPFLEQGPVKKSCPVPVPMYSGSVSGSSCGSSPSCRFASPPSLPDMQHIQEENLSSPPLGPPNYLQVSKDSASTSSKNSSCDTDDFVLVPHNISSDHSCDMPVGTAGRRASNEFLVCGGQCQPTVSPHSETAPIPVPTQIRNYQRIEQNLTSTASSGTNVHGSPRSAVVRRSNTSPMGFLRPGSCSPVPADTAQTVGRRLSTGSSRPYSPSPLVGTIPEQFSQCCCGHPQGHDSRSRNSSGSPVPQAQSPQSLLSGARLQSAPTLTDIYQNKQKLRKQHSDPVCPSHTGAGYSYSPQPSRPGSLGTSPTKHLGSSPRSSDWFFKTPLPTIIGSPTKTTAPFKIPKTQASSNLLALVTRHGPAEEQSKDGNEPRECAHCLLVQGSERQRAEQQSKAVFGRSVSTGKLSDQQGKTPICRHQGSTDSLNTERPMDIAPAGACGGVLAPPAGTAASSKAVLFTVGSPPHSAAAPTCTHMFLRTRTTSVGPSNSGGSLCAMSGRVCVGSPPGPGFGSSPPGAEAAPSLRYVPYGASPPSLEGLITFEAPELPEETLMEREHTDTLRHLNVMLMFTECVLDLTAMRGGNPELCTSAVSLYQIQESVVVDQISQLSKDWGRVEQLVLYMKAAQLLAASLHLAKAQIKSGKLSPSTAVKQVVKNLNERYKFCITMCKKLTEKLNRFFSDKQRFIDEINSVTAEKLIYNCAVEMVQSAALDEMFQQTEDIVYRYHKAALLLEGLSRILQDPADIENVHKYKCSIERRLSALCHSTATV

[20] = biological target: T6, Serine/threonine-protein kinase ULK2 (Homo sapiens); settings: at 1 µM

Chain of Serine/threonine-protein kinase WNK2 (Homo sapiens) (Q9Y3S1 whole entry): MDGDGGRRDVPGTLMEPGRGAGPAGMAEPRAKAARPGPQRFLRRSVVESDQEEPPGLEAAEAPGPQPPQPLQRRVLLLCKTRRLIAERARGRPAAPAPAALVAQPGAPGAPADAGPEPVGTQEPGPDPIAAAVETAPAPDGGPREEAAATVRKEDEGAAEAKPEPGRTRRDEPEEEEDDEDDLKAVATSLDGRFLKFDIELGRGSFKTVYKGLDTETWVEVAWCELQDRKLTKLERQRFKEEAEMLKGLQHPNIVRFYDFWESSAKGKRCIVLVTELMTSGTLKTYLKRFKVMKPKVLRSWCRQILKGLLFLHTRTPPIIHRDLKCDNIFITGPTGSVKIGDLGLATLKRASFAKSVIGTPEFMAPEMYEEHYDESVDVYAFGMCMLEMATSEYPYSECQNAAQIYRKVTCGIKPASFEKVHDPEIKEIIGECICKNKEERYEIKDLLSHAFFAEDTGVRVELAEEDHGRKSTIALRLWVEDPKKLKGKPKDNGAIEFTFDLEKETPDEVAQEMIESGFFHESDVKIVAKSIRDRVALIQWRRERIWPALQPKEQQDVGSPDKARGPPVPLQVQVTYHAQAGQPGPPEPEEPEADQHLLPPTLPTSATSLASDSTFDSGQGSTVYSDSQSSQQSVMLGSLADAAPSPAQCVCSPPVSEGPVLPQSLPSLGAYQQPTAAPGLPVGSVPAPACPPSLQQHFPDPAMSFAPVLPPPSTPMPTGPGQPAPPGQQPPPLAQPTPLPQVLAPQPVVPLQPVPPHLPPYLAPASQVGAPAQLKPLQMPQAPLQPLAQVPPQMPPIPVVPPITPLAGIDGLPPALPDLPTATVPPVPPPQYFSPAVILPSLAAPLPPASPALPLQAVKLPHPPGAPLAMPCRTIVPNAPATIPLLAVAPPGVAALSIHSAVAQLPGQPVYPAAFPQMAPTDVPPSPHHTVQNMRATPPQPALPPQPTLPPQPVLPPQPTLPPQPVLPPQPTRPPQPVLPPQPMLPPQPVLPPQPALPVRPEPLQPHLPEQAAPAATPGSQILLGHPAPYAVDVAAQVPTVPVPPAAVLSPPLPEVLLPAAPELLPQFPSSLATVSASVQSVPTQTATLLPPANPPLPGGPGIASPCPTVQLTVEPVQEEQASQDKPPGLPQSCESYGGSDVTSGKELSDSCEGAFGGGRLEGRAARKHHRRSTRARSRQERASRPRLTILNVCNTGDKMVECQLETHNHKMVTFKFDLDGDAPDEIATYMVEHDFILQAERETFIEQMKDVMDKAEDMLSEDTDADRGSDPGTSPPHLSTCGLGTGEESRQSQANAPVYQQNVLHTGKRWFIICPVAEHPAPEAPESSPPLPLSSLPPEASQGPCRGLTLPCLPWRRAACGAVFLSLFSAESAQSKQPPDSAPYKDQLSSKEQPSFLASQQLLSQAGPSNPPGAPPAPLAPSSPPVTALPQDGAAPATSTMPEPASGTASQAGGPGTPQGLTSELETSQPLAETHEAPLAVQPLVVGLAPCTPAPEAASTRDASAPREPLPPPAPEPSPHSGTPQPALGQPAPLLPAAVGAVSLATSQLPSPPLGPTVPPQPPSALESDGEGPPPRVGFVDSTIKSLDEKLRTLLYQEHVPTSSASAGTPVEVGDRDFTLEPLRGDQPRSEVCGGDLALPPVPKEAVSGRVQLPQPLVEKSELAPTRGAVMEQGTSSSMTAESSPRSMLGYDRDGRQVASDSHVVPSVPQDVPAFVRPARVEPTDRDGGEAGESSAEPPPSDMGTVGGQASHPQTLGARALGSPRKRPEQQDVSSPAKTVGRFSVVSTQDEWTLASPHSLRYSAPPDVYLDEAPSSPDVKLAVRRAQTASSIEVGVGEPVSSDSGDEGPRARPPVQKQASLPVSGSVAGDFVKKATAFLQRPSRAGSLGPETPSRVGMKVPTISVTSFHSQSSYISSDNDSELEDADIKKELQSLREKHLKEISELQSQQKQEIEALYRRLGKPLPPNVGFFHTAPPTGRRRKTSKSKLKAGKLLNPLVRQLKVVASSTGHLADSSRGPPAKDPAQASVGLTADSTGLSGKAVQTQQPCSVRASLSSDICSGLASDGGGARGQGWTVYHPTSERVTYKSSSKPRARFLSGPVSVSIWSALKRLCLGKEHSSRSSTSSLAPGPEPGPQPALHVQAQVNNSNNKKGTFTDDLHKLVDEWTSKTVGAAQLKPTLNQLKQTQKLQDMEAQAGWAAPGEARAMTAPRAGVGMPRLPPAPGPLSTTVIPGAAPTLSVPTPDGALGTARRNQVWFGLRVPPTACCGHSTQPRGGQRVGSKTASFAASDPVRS
Chain of Angiopoietin-1 receptor (Homo sapiens) (Q02763 whole entry): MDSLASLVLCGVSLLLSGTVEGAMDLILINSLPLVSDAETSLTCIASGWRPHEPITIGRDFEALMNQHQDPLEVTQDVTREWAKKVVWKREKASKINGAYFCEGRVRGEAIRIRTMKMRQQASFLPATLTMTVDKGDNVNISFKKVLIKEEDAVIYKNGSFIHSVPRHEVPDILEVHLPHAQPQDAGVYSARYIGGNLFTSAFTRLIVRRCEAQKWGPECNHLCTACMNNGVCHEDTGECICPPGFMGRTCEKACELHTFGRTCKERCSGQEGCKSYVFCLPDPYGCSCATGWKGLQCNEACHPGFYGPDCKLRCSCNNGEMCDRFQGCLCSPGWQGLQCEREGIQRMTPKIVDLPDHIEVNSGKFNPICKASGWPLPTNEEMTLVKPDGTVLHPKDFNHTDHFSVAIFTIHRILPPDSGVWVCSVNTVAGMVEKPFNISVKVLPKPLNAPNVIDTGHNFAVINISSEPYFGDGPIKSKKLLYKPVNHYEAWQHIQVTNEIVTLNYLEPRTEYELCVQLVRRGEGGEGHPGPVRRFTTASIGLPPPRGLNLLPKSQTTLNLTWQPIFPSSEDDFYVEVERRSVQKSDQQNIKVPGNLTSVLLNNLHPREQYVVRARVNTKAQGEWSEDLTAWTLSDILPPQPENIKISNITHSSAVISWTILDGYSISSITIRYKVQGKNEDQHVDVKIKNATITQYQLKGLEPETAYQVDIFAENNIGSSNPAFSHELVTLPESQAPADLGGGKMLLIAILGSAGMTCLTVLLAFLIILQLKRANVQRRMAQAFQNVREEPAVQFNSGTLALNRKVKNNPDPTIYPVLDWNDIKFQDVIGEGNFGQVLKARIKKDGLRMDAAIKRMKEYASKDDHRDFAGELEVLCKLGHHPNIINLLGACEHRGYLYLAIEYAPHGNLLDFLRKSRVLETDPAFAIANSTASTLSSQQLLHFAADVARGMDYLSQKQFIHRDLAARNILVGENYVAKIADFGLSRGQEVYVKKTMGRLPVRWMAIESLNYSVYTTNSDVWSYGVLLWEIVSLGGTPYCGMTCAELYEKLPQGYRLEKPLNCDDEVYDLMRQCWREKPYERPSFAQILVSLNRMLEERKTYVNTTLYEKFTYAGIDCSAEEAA
Chain of High affinity nerve growth factor receptor (Homo sapiens) (P04629 33-796 limits assumed): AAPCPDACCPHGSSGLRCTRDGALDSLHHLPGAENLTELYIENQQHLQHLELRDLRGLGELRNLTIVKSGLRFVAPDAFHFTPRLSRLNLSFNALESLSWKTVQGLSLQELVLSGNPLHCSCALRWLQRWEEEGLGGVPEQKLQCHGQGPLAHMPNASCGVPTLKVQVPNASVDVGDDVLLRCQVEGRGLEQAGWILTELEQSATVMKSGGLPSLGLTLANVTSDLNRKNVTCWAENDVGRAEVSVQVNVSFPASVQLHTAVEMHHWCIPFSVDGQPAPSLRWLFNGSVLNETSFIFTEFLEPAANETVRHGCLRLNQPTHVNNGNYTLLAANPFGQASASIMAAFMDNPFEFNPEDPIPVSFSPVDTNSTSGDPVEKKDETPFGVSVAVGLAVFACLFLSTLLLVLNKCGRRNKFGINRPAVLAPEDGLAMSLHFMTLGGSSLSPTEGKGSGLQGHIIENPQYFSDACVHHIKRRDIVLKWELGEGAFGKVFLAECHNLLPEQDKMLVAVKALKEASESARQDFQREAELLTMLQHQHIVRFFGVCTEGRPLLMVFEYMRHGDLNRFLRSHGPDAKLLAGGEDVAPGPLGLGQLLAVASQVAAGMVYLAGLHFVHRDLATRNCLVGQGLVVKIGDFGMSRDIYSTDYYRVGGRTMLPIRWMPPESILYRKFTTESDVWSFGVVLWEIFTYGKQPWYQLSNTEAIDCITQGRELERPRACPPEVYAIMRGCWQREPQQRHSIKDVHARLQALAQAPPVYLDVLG
Chain of Serine/threonine-protein kinase VRK2 (Homo sapiens) (Q86Y07 whole entry): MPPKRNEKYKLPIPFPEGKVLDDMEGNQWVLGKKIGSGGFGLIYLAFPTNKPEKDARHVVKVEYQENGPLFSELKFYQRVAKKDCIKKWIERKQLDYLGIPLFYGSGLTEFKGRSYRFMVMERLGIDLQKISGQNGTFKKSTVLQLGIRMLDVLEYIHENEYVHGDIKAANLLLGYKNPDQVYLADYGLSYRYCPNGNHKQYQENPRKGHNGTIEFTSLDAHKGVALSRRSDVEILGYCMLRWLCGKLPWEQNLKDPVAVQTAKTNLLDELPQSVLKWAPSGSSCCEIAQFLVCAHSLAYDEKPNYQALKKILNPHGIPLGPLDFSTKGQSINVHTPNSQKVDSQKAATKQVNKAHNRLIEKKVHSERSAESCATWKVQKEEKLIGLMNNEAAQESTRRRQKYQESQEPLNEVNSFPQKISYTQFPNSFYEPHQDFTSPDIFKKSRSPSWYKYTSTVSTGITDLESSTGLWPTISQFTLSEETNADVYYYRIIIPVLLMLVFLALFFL

SMILES | residual activity [1] | residual activity [2] | residual activity [3] | residual activity [4] | residual activity [5] | residual activity [6] | residual activity [7] | residual activity [8] | residual activity [9] | residual activity [10] | residual activity [11] | residual activity [12] | residual activity [13] | residual activity [14] | residual activity [15] | residual activity [16] | residual activity [17] | residual activity [18] | residual activity [19] | residual activity [20]
NC(=O)c1cccc(-c2cc(Nc3ccc(OC(F)(F)F)cc3)ncn2)c1 | 65% | 100% | 93% | 124% (inactive) |  |  |  |  |  |  |  |  |  |  |  |  |  |  |  | 
O=C1Nc2ccccc2/C1=C\c1c(Cl)[nH]c2ccccc12 | 34% |  |  |  | 81% | 78% | 47% | 85% | 87% | 57% | 83% | 74% | 76% (inactive) | 28% |  |  |  |  |  | 
Cc1cc(C)c(/C=C2\C(=O)Nc3ccccc32)[nH]1 | 0% |  |  |  |  |  | 82% | 1% | 40% | -7% | 103% |  | 98% (inactive) | 68% | 75% | 100% | 74% |  |  | 
Nc1nc(Nc2ccc(S(N)(=O)=O)cc2)nn1C(=O)c1c(F)cccc1F | 5% | 46% | 9% | 96% (inactive) |  | 76% | 0% | 41% | 54% | 5% |  | 41% | 97% (inactive) | 69% |  | 82% | 36% | 34% | 39% | 
COc1ccc(COc2ccc(Cc3cnc(N)nc3N)cc2OC)cc1 | 4% |  |  |  |  |  |  | 49% | 55% | -12% |  | 68% |  |  |  | 100% |  | 81% |  | 
Nc1ncnc2[nH]nc(Nc3ccc(F)cc3)c12 | 40% | 97% | 74% | 101% (inactive) | 108% |  | 79% | 78% | 123% |  | 66% | 18% | 97% (inactive) | 81% |  | 82% | 104% | 21% | 95% | 120%
COc1cc2nccc(Oc3ccc(NC(=O)Nc4cc(C)on4)c(Cl)c3)c2cc1OC | 0% |  |  | 100% (inactive) |  |  |  | 2% | 42% | -10% | 98% | 45% | 103% (inactive) |  |  |  |  |  | 99% | 97%
N#C/C(=C\c1ccc(O)c(O)c1)C(=O)NCc1ccccc1 | -1% |  | 86% |  |  |  | 71% | 64% |  | 102% |  | 86% |  |  |  |  | 89% |  | 85% | 
CSc1nc(-c2ccc(F)cc2)c(-c2ccnc(NC(C)c3ccccc3)c2)[nH]1 (centres undefined) | 39% |  |  |  |  | 101% | 41% |  | 3% | 1% | 86% | 86% |  | 93% |  |  | 91% | 63% |  | 
